# In the supplement of paper PMC8728848:
# This excerpt belongs to a sample that is enriched for the strongest signals.
# Columns and labels:
# Experiment in all cases: glycan array binding signal (z-score within array); higher = stronger binding
# Settings in all cases: glycan notation: IUPAC condensed, linker removed
# [1] = molecular target: Fuc(a1-2)Gal(b1-4)GlcNAc(b1-3)Gal(b1-4)GlcNAc(b1-3)Gal(b1-4)GlcNAc
# In short: (§1)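 The binding signal is a Z-score computed within each array and averaged over linkers. Arrays of the same protein sequence at different concentrations or buffers were also averaged together. Data originate from 3228 arrays in the Consortium for Functional Glycomics database, kept only where the protein sequence was available.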
# [2] = molecular target: Fuc(a1-2)Gal6S(b1-4)GlcNAc
# In short: as §1
# [3] = molecular target: Fuc(a1-3)[Gal3S(b1-4)]Glc6S
# In short: as §1
# [4] = molecular target: Fuc(a1-3)[Gal3S(b1-4)]GlcNAc6S
# In short: as §1
# [5] = molecular target: Fuc(a1-3)[GalNAc(b1-4)]GlcNAc
# In short: as §1
# [6] = molecular target: Gal(b1-4)GlcNAc(b1-3)[Gal(b1-4)GlcNAc(b1-6)]GalNAc
# In short: as §1
# [7] = molecular target: Gal3S(b1-3)[Fuc(a1-4)]GlcNAc
# In short: as §1
# Gal3S(b1-4)Glc = molecular target: Gal3S(b1-4)Glc
# In short: as §1
# Gal3S6S(b1-4)GlcNAc6S = molecular target: Gal3S6S(b1-4)GlcNAc6S
# In short: as §1
# GalNAc(b1-3)Gal = molecular target: GalNAc(b1-3)Gal
# In short: as §1
# [8] = molecular target: GlcNAc(b1-4)Gal(b1-4)GlcNAc
# In short: as §1
# [9] = molecular target: Neu5Ac(a2-3)Gal(b1-4)[Fuc(a1-3)]GlcNAc6S
# In short: as §1
# [10] = molecular target: Neu5Ac(a2-3)[GalNAc(b1-4)]Gal(b1-4)GlcNAc
# In short: as §1
# Neu5Ac(a2-6)Gal(b1-4)Glc = molecular target: Neu5Ac(a2-6)Gal(b1-4)Glc
# In short: as §1
# [11] = molecular target: Neu5Ac(a2-6)Gal(b1-4)GlcNAc(b1-3)Gal(b1-4)[Fuc(a1-3)]GlcNAc(b1-3)Gal(b1-4)[Fuc(a1-3)]GlcNAc
# In short: as §1
# [12] = molecular target: Neu5Ac(a2-8)Neu5Ac(a2-8)Neu5Ac
# In short: as §1
# [13] = molecular target: Neu5Ac(a2-8)Neu5Ac(a2-8)Neu5Ac(a2-3)[GalNAc(b1-4)]Gal(b1-4)Glc
# In short: as §1
# Neu5Ac(b2-6)GalNAc = molecular target: Neu5Ac(b2-6)GalNAc
# In short: as §1
binder,measurement,setting,value
"L-Selectin (Mus musculus), P18337 (protein) MVFPWRCEGTYWGSRNILKLWVWTLLCCDFLIHHGTHCWTYHYSEKPMNWENARKFCKQNYTDLVAIQNKREIEYLENTLPKSPYYYWIGIRKIGKMWTWVGTNKTLTKEAENWGAGEPNNKKSKEDCVEIYIKRERDSGKWNDDACHKRKAALCYTASCQPGSCNGRGECVETINNHTCICDAGYYGPQCQYVVQCEPLEAPELGTMDCIHPLGNFSFQSKCAFNCSEGRELLGTAETQCGASGNWSSPEPICQVVQCEPLEAPELGTMDCIHPLGNFSFQSKCAFNCSEGRELLGTAETQCGASGNWSSPEPICQETNRSFSKIKEGDYNPLFIPVAVMVTAFSGLAFLIWLARRLKKGKKSQERMDDPY",glycan array binding signal (z-score),[1],-0.485
same,glycan array binding signal (z-score),[2],-0.072
same,glycan array binding signal (z-score),[3],3.99
same,glycan array binding signal (z-score),[4],4.9
same,glycan array binding signal (z-score),[5],-0.454
same,glycan array binding signal (z-score),[6],-0.393
same,glycan array binding signal (z-score),[7],3.61
same,glycan array binding signal (z-score),Gal3S(b1-4)Glc,0.558
same,glycan array binding signal (z-score),Gal3S6S(b1-4)GlcNAc6S,4.38
same,glycan array binding signal (z-score),GalNAc(b1-3)Gal,-0.436
same,glycan array binding signal (z-score),[8],-0.044
same,glycan array binding signal (z-score),[9],8.82
same,glycan array binding signal (z-score),[10],-0.282
same,glycan array binding signal (z-score),Neu5Ac(a2-6)Gal(b1-4)Glc,-0.214
same,glycan array binding signal (z-score),[11],-0.252
same,glycan array binding signal (z-score),[12],-0.493
same,glycan array binding signal (z-score),[13],-0.235
same,glycan array binding signal (z-score),Neu5Ac(b2-6)GalNAc,-0.495
